# Test results from the supplement of paper PMC12808144.
# Values without a mark were called inactive.
# Legend:
# [1] = system: Mel-DCC-11; test: cell viability relative to DMSO control (fraction of DMSO control); higher = less cytotoxic, active = 0.5 or less; details: 1 µM; 120 h
# In short: (§1)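 For 120 h, duplicate wells of 384-well plates held 1 µM of each of 315 approved anti-cancer drugs (TargetMol), spotted acoustically before cells were added in 40 µl per well. Immortalized NHEM-hTERT melanocytes were seeded at 2500/well, and patient-derived Mel-DCC-11 plus its resistant subline Mel-DCC-11-R at 1500/well. The subline was run both without and with 8 µM of its selecting drug, and ATPlite 1step luminescence was read. Viability was normalised to vehicle-treated wells and averaged over the two replicates.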
# [2] = system: NHEM-hTERT; test: as above; details: 1 µM; 120 h
# In short: as §1
# [3] = system: Mel-DCC-11-R; test: cell viability relative to DMSO control (fraction of DMSO control); higher = less cytotoxic, active = 0.8 or less; details: 1 µM, 120 h
# In short: as §1
SMILES,cell viability [1],cell viability [2],cell viability ([3]; vemurafenib co-treatment 0 µM),cell viability ([3]; vemurafenib co-treatment 8 µM)
Nc1nc(=S)c2[nH]cnc2[nH]1 [Thioguanine],0.703,1.06,1.31,0.933
CNC(=O)c1cc(Oc2ccc(NC(=O)Nc3ccc(Cl)c(C(F)(F)F)c3)c(F)c2)ccn1 [Regorafenib],0.78,0.792,0.909,0.82
CCCCCOC(=O)Nc1nc(=O)n([C@@H]2O[C@H](C)[C@@H](O)[C@H]2O)cc1F [Capecitabine],1.18,1.14,1.04,1.11
CN1[C@@H]2CCC[C@H]1C[C@@H](NC(=O)c1nn(C)c3ccccc13)C2.Cl [Granisetron hydrochloride],1.15,1.07,0.924,1.07
C=C1CC[C@H](O)C/C1=C/C=C1\CCC[C@]2(C)[C@@H]([C@H](C)/C=C/[C@H](C)C(C)C)CC[C@@H]12 [Vitamin D2],1.13,0.998,1,1.16
O=C(c1ccc(F)c(F)c1Nc1ccc(I)cc1F)N1CC(O)([C@@H]2CCCCN2)C1 [Cobimetinib],0.0964 (active),0.715,0.309 (active),0.302 (active)
CCCCCCCCCCCCCCCC(=O)OC/C=C(C)/C=C/C=C(C)/C=C/C1=C(C)CCCC1(C)C [Retinol palmitate],0.752,0.993,1.02,0.978
Nc1ccn([C@@H]2O[C@H](CO)[C@@H](O)C2(F)F)c(=O)n1 [Gemcitabine],0.437 (active),0.639,0.869,0.709 (active)
CS(=O)(=O)CCNCc1ccc(-c2ccc3ncnc(Nc4ccc(OCc5cccc(F)c5)c(Cl)c4)c3c2)o1 [Lapatinib],1.22,0.822,1.12,0.841
COc1cc2ncnc(Nc3ccc(F)c(Cl)c3)c2cc1NC(=O)/C=C/CN1CCCCC1 [Dacomitinib],0.818,1.03,1.07,0.911
CN(C)C(=O)c1cc2cnc(Nc3ccc(N4CCNCC4)cn3)nc2n1C1CCCC1 [Ribociclib],0.584,0.989,1.25,1.21
COC(=O)C1=C(C)NC(C)=C(C(=O)OC)C1c1ccccc1[N+](=O)[O-] [Nifedipine],,1.03,1.1,1.18
CN(Cc1cnc2nc(N)nc(N)c2n1)c1ccc(C(=O)N[C@@H](CCC(=O)O)C(=O)O)cc1 [Methotrexate],,0.976,0.993,1.14
CC(=O)O[C@]1(C(C)=O)CC[C@H]2[C@@H]3CCC4=CC(=O)CCC4=C3[C@@H](c3ccc(N(C)C)cc3)C[C@@]21C [Ulipristal acetate],,0.967,1.13,1.04
C=C[C@H]1[C@@H](O[C@@H]2O[C@H](CO)[C@@H](O)[C@H](O)[C@H]2O)OC=C2C(=O)OCC[C@]21O [Swertiamarin],,0.942,0.976,1.2
CN(C)C/C=C/C(=O)Nc1cc2c(Nc3ccc(F)c(Cl)c3)ncnc2cc1O[C@H]1CCOC1.O=C(O)/C=C\C(=O)O.O=C(O)/C=C\C(=O)O [Afatinib Dimaleate],,1.13,1.03,0.766 (active)
CC(C)C[C@H](NC(=O)CNC(=O)c1cc(Cl)ccc1Cl)B(O)O [Ixazomib],,0.0856 (active),0.13 (active),0.0834 (active)
CS(=O)(=O)CCNCc1ccc(-c2ccc3ncnc(Nc4ccc(OCc5cccc(F)c5)c(Cl)c4)c3c2)o1.Cc1ccc(S(=O)(=O)O)cc1.Cc1ccc(S(=O)(=O)O)cc1.O [Lapatinib ditosylate monohydrate],,1.05,1.14,0.823
C#Cc1cccc(Nc2ncnc3cc(OCCOC)c(OCCOC)cc23)c1 [Erlotinib],,1.02,1.03,0.732 (active)
